Measured values taken from ChEMBL document CHEMBL1961873, “Compounds: GSK PKIS; Assays: Nanosyn kinase panel” (2012).

What was measured:
[1] = target: Tyrosine-protein kinase SYK (Homo sapiens) (UniProt P43405); conditions: at 1 µM
[2] = target: T1, Tyrosine-protein kinase Tec (Homo sapiens) (UniProt P42680); conditions: at 0.1 µM
T1 sequence (whole entry): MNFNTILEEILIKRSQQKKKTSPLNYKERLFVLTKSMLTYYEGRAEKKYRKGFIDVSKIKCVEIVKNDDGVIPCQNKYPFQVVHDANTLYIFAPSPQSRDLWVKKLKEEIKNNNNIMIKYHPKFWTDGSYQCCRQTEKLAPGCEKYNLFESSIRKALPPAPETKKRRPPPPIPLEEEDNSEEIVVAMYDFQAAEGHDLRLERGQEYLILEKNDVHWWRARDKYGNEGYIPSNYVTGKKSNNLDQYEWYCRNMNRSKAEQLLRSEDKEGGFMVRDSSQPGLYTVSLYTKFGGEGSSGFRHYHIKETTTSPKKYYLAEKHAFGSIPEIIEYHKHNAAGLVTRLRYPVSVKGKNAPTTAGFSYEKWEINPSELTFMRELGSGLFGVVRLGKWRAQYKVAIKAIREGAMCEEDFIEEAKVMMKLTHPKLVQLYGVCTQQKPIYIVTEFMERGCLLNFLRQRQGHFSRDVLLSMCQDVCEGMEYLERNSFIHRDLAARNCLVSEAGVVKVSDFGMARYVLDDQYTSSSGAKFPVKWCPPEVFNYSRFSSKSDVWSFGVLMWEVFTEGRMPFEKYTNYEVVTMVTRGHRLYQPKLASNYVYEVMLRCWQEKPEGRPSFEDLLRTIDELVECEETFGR

[3] = target: T1, Tyrosine-protein kinase Tec (Homo sapiens); conditions: at 1 µM
[4] = target: Angiopoietin-1 receptor (Homo sapiens) (UniProt Q02763); conditions: at 0.1 µM
Chain of Angiopoietin-1 receptor (Homo sapiens) (Q02763 whole entry): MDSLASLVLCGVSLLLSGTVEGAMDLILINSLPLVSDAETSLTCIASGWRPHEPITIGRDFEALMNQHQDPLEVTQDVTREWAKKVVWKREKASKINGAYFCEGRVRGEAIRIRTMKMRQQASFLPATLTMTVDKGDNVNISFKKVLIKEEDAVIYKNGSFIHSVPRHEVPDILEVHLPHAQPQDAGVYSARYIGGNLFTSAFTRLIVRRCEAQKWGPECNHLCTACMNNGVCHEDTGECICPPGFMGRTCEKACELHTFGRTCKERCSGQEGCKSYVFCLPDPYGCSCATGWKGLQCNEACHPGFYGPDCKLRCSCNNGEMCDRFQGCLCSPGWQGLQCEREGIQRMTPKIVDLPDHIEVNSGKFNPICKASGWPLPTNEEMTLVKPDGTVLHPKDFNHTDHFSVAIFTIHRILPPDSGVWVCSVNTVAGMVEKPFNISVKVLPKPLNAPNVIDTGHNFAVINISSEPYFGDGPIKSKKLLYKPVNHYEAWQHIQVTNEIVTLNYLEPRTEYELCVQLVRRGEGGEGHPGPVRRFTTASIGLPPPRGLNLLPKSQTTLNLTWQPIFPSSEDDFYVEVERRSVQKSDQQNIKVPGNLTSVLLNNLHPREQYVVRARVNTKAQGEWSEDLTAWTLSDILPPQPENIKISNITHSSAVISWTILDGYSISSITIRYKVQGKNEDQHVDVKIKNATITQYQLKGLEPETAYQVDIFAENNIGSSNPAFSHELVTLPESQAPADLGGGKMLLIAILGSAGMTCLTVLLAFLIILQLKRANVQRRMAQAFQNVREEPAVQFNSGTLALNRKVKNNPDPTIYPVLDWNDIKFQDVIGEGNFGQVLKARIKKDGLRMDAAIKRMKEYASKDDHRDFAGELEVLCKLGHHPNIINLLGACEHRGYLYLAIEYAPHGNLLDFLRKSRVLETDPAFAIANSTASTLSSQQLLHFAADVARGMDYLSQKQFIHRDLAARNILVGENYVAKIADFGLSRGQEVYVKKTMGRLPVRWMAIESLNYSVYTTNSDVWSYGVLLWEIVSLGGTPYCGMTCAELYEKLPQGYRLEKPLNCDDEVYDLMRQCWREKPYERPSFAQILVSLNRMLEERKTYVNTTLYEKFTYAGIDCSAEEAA

[5] = target: Angiopoietin-1 receptor (Homo sapiens) (UniProt Q02763); conditions: at 1 µM
[6] = target: T2, Non-receptor tyrosine-protein kinase TNK1 (Homo sapiens) (UniProt Q13470); conditions: at 0.1 µM
T2 sequence (whole entry): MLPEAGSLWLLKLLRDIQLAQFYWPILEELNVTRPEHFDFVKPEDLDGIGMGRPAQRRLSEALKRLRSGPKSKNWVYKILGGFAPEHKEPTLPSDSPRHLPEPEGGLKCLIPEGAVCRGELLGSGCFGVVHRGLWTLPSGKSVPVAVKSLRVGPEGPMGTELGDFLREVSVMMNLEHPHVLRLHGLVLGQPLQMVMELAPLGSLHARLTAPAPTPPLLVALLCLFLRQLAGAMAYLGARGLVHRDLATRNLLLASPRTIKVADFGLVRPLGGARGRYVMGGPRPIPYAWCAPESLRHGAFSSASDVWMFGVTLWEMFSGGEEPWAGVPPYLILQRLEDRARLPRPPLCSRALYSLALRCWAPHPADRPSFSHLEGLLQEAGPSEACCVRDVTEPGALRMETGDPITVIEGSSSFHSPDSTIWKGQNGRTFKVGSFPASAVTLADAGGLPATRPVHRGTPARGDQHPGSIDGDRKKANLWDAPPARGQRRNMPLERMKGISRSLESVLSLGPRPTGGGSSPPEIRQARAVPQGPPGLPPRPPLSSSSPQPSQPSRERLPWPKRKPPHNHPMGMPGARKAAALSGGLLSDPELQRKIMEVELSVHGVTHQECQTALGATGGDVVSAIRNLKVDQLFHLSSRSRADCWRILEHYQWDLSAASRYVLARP

[7] = target: T2, Non-receptor tyrosine-protein kinase TNK1 (Homo sapiens); conditions: at 1 µM
[8] = target: Activated CDC42 kinase 1 (Homo sapiens) (UniProt Q07912); conditions: at 0.1 µM
Chain of Activated CDC42 kinase 1 (Homo sapiens) (Q07912 whole entry, looked up): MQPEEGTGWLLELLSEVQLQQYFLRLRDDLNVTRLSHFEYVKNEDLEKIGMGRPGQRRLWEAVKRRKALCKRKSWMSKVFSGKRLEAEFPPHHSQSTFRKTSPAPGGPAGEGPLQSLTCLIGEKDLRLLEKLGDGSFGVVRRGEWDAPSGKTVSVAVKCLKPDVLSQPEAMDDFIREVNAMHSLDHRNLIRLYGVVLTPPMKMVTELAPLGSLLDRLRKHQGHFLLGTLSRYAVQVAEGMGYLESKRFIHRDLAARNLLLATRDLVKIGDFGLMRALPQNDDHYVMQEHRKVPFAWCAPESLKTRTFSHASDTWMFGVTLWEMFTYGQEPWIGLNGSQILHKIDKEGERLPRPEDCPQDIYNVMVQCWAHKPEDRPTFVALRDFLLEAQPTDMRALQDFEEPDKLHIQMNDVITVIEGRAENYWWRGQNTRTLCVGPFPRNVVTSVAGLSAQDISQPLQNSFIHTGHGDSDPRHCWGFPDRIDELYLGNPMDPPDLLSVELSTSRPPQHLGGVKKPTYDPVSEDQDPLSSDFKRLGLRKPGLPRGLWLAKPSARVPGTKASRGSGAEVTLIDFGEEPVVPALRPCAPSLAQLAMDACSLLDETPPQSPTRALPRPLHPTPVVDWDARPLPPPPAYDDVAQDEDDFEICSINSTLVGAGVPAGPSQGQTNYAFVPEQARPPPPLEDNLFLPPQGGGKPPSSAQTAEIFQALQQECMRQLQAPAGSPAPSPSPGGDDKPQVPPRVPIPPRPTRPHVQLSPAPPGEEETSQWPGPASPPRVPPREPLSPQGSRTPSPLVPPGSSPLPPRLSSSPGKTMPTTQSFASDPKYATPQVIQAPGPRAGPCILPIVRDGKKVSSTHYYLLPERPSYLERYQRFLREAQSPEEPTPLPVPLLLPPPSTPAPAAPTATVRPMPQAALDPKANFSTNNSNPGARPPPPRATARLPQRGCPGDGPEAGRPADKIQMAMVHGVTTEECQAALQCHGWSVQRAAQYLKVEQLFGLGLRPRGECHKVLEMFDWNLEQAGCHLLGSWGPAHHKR

[9] = target: Activated CDC42 kinase 1 (Homo sapiens) (UniProt Q07912); conditions: at 1 µM
[10] = target: High affinity nerve growth factor receptor (Homo sapiens) (UniProt P04629); conditions: at 0.1 µM
Chain of High affinity nerve growth factor receptor (Homo sapiens) (P04629 33-796 limits assumed): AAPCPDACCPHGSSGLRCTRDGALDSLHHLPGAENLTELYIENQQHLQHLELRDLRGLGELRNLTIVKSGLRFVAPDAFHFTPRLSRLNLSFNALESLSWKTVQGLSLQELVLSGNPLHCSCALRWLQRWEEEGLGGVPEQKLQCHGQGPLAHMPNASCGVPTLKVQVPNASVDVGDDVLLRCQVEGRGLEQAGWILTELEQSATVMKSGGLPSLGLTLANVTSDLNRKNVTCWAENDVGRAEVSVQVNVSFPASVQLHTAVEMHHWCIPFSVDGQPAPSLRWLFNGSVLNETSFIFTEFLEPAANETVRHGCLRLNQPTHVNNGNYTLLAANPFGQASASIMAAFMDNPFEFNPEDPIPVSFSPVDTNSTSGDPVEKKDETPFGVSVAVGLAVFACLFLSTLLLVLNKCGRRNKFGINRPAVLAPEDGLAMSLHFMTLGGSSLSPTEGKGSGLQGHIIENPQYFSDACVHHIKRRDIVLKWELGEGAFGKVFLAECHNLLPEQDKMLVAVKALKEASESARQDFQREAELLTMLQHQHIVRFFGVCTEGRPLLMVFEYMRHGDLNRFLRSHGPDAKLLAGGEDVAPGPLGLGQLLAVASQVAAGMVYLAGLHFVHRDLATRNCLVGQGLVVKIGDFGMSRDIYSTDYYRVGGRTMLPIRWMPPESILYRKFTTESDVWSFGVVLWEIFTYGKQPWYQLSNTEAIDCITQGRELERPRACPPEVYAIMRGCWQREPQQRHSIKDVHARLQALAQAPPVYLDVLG

[11] = target: High affinity nerve growth factor receptor (Homo sapiens) (UniProt P04629); conditions: at 1 µM
[12] = target: BDNF/NT-3 growth factors receptor (Homo sapiens) (UniProt Q16620); conditions: at 0.1 µM
Chain of BDNF/NT-3 growth factors receptor (Homo sapiens) (Q16620 32-822 limits assumed): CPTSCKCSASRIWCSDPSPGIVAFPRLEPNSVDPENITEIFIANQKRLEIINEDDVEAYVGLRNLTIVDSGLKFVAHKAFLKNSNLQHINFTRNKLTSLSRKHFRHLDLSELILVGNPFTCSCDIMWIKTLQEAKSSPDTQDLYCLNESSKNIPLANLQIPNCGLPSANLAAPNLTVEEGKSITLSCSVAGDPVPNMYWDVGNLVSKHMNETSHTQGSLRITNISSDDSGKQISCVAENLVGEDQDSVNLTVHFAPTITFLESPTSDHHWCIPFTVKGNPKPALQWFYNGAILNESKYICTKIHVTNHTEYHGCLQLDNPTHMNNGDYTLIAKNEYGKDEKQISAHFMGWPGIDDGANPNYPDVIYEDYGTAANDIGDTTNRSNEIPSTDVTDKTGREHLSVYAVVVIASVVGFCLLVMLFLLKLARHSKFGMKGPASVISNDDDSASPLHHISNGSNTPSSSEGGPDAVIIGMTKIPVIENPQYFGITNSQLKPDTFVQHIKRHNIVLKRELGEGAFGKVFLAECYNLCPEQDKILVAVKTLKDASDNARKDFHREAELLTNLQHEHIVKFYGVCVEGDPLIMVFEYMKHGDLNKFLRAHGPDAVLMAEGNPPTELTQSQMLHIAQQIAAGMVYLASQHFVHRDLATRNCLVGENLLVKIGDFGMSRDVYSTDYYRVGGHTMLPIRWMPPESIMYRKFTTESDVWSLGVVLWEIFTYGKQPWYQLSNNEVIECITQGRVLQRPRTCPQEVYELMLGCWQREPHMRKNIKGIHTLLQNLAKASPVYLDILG

[13] = target: BDNF/NT-3 growth factors receptor (Homo sapiens) (UniProt Q16620); conditions: at 1 µM
[14] = target: NT-3 growth factor receptor (Homo sapiens) (UniProt Q16288); conditions: at 0.1 µM
Chain of NT-3 growth factor receptor (Homo sapiens) (Q16288 32-839 limits assumed): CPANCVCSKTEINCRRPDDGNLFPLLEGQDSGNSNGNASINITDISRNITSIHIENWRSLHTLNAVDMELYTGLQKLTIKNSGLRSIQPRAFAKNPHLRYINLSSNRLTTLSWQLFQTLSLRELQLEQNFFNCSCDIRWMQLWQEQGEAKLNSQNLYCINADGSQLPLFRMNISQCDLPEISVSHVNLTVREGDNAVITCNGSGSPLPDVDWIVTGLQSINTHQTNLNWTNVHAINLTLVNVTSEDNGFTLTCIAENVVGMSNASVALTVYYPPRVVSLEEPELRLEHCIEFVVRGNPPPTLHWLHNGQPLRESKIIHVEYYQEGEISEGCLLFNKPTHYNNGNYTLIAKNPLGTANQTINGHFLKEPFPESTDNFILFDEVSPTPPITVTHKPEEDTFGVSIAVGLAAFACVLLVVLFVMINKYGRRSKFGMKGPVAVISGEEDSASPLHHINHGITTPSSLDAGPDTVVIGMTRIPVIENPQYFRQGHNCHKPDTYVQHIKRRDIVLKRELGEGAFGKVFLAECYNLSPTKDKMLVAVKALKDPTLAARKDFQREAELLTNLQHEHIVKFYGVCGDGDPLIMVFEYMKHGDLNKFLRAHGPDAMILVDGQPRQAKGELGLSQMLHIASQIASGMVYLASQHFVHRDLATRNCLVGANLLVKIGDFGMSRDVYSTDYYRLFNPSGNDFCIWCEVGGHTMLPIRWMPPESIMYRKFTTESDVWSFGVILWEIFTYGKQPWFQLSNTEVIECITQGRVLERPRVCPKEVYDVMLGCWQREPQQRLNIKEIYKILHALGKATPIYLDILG

[15] = target: NT-3 growth factor receptor (Homo sapiens) (UniProt Q16288); conditions: at 1 µM
[16] = target: T3, Tyrosine-protein kinase TXK (Homo sapiens) (UniProt P42681); conditions: at 0.1 µM
T3 sequence (whole entry): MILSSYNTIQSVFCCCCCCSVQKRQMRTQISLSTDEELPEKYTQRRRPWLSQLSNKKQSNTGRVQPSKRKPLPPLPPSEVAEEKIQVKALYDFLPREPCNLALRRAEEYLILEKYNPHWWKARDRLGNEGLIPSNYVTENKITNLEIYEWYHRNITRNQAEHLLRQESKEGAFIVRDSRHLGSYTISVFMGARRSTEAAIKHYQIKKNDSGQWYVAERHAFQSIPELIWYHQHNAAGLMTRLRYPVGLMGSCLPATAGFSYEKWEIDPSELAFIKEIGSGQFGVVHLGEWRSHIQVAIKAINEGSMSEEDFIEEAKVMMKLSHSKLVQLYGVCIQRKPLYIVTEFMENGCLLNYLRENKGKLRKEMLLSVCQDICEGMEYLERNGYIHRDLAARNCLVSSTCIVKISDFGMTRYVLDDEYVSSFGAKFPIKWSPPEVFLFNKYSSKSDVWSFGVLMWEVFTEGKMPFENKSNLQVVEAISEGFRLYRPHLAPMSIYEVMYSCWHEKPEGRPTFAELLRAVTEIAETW

[17] = target: T3, Tyrosine-protein kinase TXK (Homo sapiens); conditions: at 1 µM
[18] = target: Non-receptor tyrosine-protein kinase TYK2 (Homo sapiens) (UniProt P29597); conditions: at 0.1 µM;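 note: each value is a mean of the inhibition readings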
[19] = target: T4, Dual specificity protein kinase TTK (Homo sapiens) (UniProt P33981); conditions: at 1 µM;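 note: reported figures are mean TTK inhibition at 1 µM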
T4 sequence (whole entry): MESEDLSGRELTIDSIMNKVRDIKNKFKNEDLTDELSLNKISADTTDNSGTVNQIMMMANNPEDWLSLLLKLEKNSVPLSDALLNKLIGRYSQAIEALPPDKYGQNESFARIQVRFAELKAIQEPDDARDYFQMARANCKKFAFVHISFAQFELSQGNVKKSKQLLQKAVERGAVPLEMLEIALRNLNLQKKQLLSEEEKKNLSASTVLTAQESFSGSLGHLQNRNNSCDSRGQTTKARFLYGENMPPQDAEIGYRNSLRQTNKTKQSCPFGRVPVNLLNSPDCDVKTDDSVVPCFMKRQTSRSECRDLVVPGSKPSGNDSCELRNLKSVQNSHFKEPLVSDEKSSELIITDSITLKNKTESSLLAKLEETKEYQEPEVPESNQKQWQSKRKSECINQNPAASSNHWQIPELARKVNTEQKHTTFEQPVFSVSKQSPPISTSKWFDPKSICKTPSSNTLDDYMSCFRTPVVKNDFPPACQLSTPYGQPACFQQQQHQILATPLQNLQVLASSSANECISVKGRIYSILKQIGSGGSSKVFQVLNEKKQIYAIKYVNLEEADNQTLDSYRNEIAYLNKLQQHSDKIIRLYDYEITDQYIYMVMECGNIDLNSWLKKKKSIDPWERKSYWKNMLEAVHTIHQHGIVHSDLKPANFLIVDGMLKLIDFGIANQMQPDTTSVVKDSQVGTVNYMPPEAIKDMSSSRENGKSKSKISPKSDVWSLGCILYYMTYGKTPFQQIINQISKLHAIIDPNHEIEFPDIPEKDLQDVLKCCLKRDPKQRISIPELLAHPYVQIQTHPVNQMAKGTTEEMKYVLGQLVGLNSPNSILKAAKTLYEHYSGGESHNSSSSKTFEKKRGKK

[20] = target: T5, Aurora kinase A (Homo sapiens) (UniProt O14965); conditions: at 0.1 µM;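 note: each reported value is a mean percent inhibition of Aurora-A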
T5 sequence (whole entry): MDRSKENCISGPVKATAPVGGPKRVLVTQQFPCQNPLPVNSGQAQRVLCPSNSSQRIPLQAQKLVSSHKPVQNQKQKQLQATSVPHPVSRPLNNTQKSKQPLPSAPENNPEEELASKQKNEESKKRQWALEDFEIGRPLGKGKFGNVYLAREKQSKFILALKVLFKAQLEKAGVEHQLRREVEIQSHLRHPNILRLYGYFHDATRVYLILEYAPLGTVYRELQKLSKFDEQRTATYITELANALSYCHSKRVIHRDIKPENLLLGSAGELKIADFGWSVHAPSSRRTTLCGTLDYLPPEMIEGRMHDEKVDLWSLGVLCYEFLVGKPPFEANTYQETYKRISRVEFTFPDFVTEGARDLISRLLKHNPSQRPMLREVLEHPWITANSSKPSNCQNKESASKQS

SMILES | inhibition [1] | inhibition [2] | inhibition [3] | inhibition [4] | inhibition [5] | inhibition [6] | inhibition [7] | inhibition [8] | inhibition [9] | inhibition [10] | inhibition [11] | inhibition [12] | inhibition [13] | inhibition [14] | inhibition [15] | inhibition [16] | inhibition [17] | inhibition [18] | inhibition [19] | inhibition [20]
Cc1cccc(-c2n[nH]cc2-c2ccc3ncccc3n2)n1 | -0.38% | 0.76% | 1.51% | 1.2% | 3.33% | -0.63% | 0.33% | -0.11% | 0.91% | -1% | -0.2% | -0.22% | 0.79% | 0.22% | -0.92% | 1.27% | 2.32% | -0.15% | 3.31% | 2.76%
CCCN1CCC(Oc2cc(Nc3nc(Nc4cccc(F)c4C(N)=O)c4cc[nH]c4n3)c(OC)cc2Cl)CC1 | 2.76% | 1% | 3.16% | 4.02% | 10.1% | -2.66% | 1.46% | -0.19% | 2.16% | 2.22% | 5.14% | -1.93% | 3.41% | -1.48% | 5.25% | 2.84% | 3.46% | 0.33% | 33.7% | 0.38%
COc1cc2c(cc1Nc1nc(N3CCc4ccccc43)c3cc[nH]c3n1)N(C(=O)CN(C)C)CC2 | -0.01% | 2.67% | 7.6% | -0.77% | 1.37% | 1.17% | 12% | 0.63% | 1.93% | 0.79% | 3.52% | -0.87% | 2.75% | -1.19% | 5.17% | 4.42% | 7.54% | -1.57% | 25.1% | 1.58%
CC1=C(C(=O)Nc2ccc3[nH]ncc3c2)C(c2ccc(Cl)c(Cl)c2)CC(=O)N1 (stereo not given) | 1.43% | 2.26% | 6.35% | 2.31% | 4.81% | -0.39% | 9.22% | 0.3% | 1.41% | 2.44% | 0.57% | 1.67% | -0.28% | 2.34% | 1.92% | 1.64% | 0.6% | 0.3% | 7.89% | 9.43%
Nc1ncnc2occ(-c3ccc(NC(=O)Nc4cc(C(F)(F)F)cc(C(F)(F)F)c4)cc3)c12 | -6.95% | 3.65% | 6.33% | 29.1% | 77.5% | 4.85% | 33.8% | 1.04% | 1.13% | 37.1% | 94.1% | 42.3% | 86.4% | 39% | 87.4% | 1.73% | 4.45% | -8.39% | 3.75% | 2.66%
COc1ccc(-c2nn3ncccc3c2-c2ccnc(Nc3ccc(Cl)c(C(F)(F)F)c3)n2)cc1 | -1.11% | 1.4% | 1.86% | 4.94% | 4.42% | 0.89% | 13.3% | 0.86% | 1.6% | -2.59% | -1.35% | -0.25% | 2.61% | -0.42% | 2.6% | 3.13% | 3.03% | -2.93% | 5% | 1.01%
